# From publication PMC5540273 (PLoS ONE, 2017)
# “And” between values parts separate entries of the source, which are not always exact repeats. Identical values can stand only once. Like-named read-outs stand apart in the source and are kept apart here.
# Tests used:
# EPHB6 = conditions: concentration: 1 μM, replicates: in singlicate, n = 1
# ERBB2 = conditions: concentration: 1 μM, replicates: in singlicate, n = 1
# ERBB3 = conditions: concentration: 1 μM, replicates: in singlicate, n = 1
# ERBB4 = conditions: concentration: 1 μM, replicates: in singlicate, n = 1
# ERK1 = test system: T1, ERK1; conditions: concentration: 1 μM, replicates: in singlicate, n = 1
# T1 construct: gene MAPK3
# ERK2 = test system: T2, ERK2; conditions: concentration: 1 μM, replicates: in singlicate; n = 1
# T2 construct: gene MAPK1
# ERK3 = test system: T3, ERK3; conditions: concentration: 1 μM, replicates: in singlicate, n = 1
# T3 construct: gene MAPK6
# ERK4 = test system: T4, ERK4; conditions: concentration: 1 μM, replicates: in singlicate, n = 1
# T4 construct: gene MAPK4
# ERK5 = test system: T5, ERK5; conditions: concentration: 1 μM, replicates: in singlicate, n = 1
# T5 construct: gene MAPK7
# ERK8 = test system: T6, ERK8; conditions: concentration: 1 μM, replicates: in singlicate; n = 1
# T6 construct: gene MAPK15
# ERN1 = conditions: concentration: 1 μM, replicates: in singlicate, n = 1
# FAK = test system: T7, FAK; conditions: concentration: 1 μM, replicates: in singlicate; n = 1
# T7 construct: gene PTK2
# FER = conditions: concentration: 1 μM, replicates: in singlicate, n = 1
# FES = conditions: concentration: 1 μM, replicates: in singlicate, n = 1
# FGFR1 = conditions: concentration: 1 μM, replicates: in singlicate, n = 1
# FGFR2 = conditions: concentration: 1 μM, replicates: in singlicate; n = 1
# FGFR3 = conditions: concentration: 1 μM, replicates: in singlicate, n = 1
# FGFR4 = conditions: concentration: 1 μM, replicates: in singlicate, n = 1
# FGR = conditions: concentration: 1 μM, replicates: in singlicate, n = 1
# FLT1 = conditions: concentration: 1 μM, replicates: in singlicate, n = 1
# 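Also: KINOMEscan kinase panel screen.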
smiles,measurement,setting,value
O=C1NC(=O)C(N2CCc3ccccc32)=C1c1cccc(Cl)c1 [SB-408010],%Inh,EPHB6,0%
same,%Inh,ERBB2,0%
same,%Inh,ERBB3,0%
same,%Inh,ERBB4,0%
same,%Inh,ERK1,0%
same,%Inh,ERK2,12%
same,%Inh,ERK3,0%
same,%Inh,ERK4,0%
same,%Inh,ERK5,0%
same,%Inh,ERK8,9%
same,%Inh,ERN1,27%
same,%Inh,FAK,0%
same,%Inh,FER,0%
same,%Inh,FES,31%
same,%Inh,FGFR1,5%
same,%Inh,FGFR2,15%
same,%Inh,FGFR3,0%
same,%Inh,FGFR4,0%
same,%Inh,FGR,22%
same,%Inh,FLT1,11%
Cc1ccc(NC(=O)c2ccnc(N3CCN(C)CC3)c2)cc1-c1ccc(C(=O)NCC2CC2)cc1 [GW775604],%Inh,EPHB6,0%
same,%Inh,ERBB2,0%
same,%Inh,ERBB3,0%
same,%Inh,ERBB4,0%
same,%Inh,ERK1,0%
same,%Inh,ERK2,0%
same,%Inh,ERK3,0%
same,%Inh,ERK4,0%
same,%Inh,ERK5,0%
same,%Inh,ERK8,0%
same,%Inh,ERN1,0%
same,%Inh,FAK,0%
same,%Inh,FER,24%
same,%Inh,FES,0%
same,%Inh,FGFR1,0%
same,%Inh,FGFR2,0%
same,%Inh,FGFR3,0%
same,%Inh,FGFR4,0%
same,%Inh,FGR,8%
same,%Inh,FLT1,0%
Cc1cn2c(=O)cc(N3CCOCC3)nc2n1Cc1cccc(Cl)c1Cl [GSK2334006],%Inh,EPHB6,0%
same,%Inh,ERBB2,20%
same,%Inh,ERBB3,0%
same,%Inh,ERBB4,33%
same,%Inh,ERK1,0%
same,%Inh,ERK2,13%
same,%Inh,ERK3,21%
same,%Inh,ERK4,0%
same,%Inh,ERK5,0%
same,%Inh,ERK8,24%
same,%Inh,ERN1,0%
same,%Inh,FAK,0%
same,%Inh,FER,33%
same,%Inh,FES,8%
same,%Inh,FGFR1,1%
same,%Inh,FGFR2,26%
same,%Inh,FGFR3,18%
same,%Inh,FGFR4,1%
same,%Inh,FGR,51%
same,%Inh,FLT1,34%
N#Cc1ccc(-c2cc(-c3c[nH]nc3-c3ccccn3)ccn2)cc1 [GW693028],%Inh,EPHB6,2%
same,%Inh,ERBB2,28%
same,%Inh,ERBB3,0%
same,%Inh,ERBB4,27%
same,%Inh,ERK1,6%
same,%Inh,ERK2,0%
same,%Inh,ERK3,0%
same,%Inh,ERK4,3%
same,%Inh,ERK5,0%
same,%Inh,ERK8,10%
same,%Inh,ERN1,0%
same,%Inh,FAK,0%
same,%Inh,FER,7%
same,%Inh,FES,4%
same,%Inh,FGFR1,0%
same,%Inh,FGFR2,0%
same,%Inh,FGFR3,0%
same,%Inh,FGFR4,12%
same,%Inh,FGR,21%
same,%Inh,FLT1,0%
O=C(c1ccc(-c2cc(-c3c[nH]nc3-c3ccccn3)ccn2)cc1)N1CCOCC1 [GW812171],%Inh,EPHB6,0%
same,%Inh,ERBB2,11%
same,%Inh,ERBB3,0%
same,%Inh,ERBB4,0%
same,%Inh,ERK1,0%
same,%Inh,ERK2,0%
same,%Inh,ERK3,0%
same,%Inh,ERK4,16%
same,%Inh,ERK5,0%
same,%Inh,ERK8,5%
same,%Inh,ERN1,54%
same,%Inh,FAK,0%
same,%Inh,FER,0%
same,%Inh,FES,0%
same,%Inh,FGFR1,4%
same,%Inh,FGFR2,0%
same,%Inh,FGFR3,0%
same,%Inh,FGFR4,0%
same,%Inh,FGR,0%
same,%Inh,FLT1,0%
CN1c2ccc(NCc3ccc(F)cc3)cc2-c2c(cnn2C)S1(=O)=O,%Inh,EPHB6,0%
same,%Inh,ERBB2,7%
same,%Inh,ERBB3,27%
same,%Inh,ERBB4,0%
same,%Inh,ERK1,0%
same,%Inh,ERK2,0%
same,%Inh,ERK3,0%
same,%Inh,ERK4,0%
same,%Inh,ERK5,3%
same,%Inh,ERK8,22%
same,%Inh,ERN1,0%
same,%Inh,FER,0%
same,%Inh,FES,4%
same,%Inh,FGFR1,2%
same,%Inh,FGFR2,2%
same,%Inh,FGFR3,0%
same,%Inh,FGFR4,0%
same,%Inh,FGR,0%
same,%Inh,FLT1,0%
COc1ccc(Nc2nccc(N3CCC(NC(=O)Nc4cc(C)ccc4C)C3)n2)cc1 (centres unmarked) [GSK1379741],%Inh,EPHB6,0%
same,%Inh,ERBB2,6%
same,%Inh,ERBB3,0%
same,%Inh,ERBB4,52%
same,%Inh,ERK1,0%
same,%Inh,ERK2,0%
same,%Inh,ERK3,0%
same,%Inh,ERK4,1%
same,%Inh,ERK5,0%
same,%Inh,ERK8,0%
same,%Inh,ERN1,0%
same,%Inh,FAK,0%
same,%Inh,FER,0%
same,%Inh,FES,0%
same,%Inh,FGFR1,0%
same,%Inh,FGFR2,0%
same,%Inh,FGFR3,0%
same,%Inh,FGFR4,0%
same,%Inh,FGR,5%
same,%Inh,FLT1,16%
Cc1nnc(-c2ccc3occ(-c4ccc(C(C)O)cc4)c3c2)o1 (centres unmarked),%Inh,EPHB6,15%
same,%Inh,ERBB2,0%
same,%Inh,ERBB3,9%
same,%Inh,ERBB4,0%
same,%Inh,ERK1,0%
same,%Inh,ERK2,0%
same,%Inh,ERK3,15%
same,%Inh,ERK4,10%
same,%Inh,ERK5,7%
same,%Inh,ERK8,31%
same,%Inh,ERN1,0%
same,%Inh,FAK,0%
same,%Inh,FER,0%
same,%Inh,FES,17%
same,%Inh,FGFR1,0%
same,%Inh,FGFR2,16%
same,%Inh,FGFR3,22%
same,%Inh,FGFR4,19%
same,%Inh,FGR,11%
same,%Inh,FLT1,16%
CN(C(=O)c1ccc(-c2cc(-c3c[nH]nc3-c3ccccn3)ccn2)cc1)C1CCOCC1 [GW810083],%Inh,EPHB6,0%
same,%Inh,ERBB2,38%
same,%Inh,ERBB3,16%
same,%Inh,ERBB4,0%
same,%Inh,ERK1,0%
same,%Inh,ERK2,4%
same,%Inh,ERK3,11%
same,%Inh,ERK4,7%
same,%Inh,ERK5,0%
same,%Inh,ERK8,1%
same,%Inh,ERN1,2%
same,%Inh,FAK,0%
same,%Inh,FER,0%
same,%Inh,FES,14%
same,%Inh,FGFR1,4%
same,%Inh,FGFR2,0%
same,%Inh,FGFR3,0%
same,%Inh,FGFR4,0%
same,%Inh,FGR,0%
same,%Inh,FLT1,41%
O=C(NOCC1CC1)c1ccc(F)c(F)c1Nc1ccc(I)cc1Cl,%Inh,EPHB6,0%
same,%Inh,ERBB2,0%
same,%Inh,ERBB3,0%
same,%Inh,ERBB4,0%
same,%Inh,ERK1,0%
same,%Inh,ERK2,8%
same,%Inh,ERK3,0%
same,%Inh,ERK4,17%
same,%Inh,ERK5,0%
same,%Inh,ERK8,8%
same,%Inh,ERN1,0%
same,%Inh,FAK,0%
same,%Inh,FER,0%
same,%Inh,FES,0%
same,%Inh,FGFR1,0%
same,%Inh,FGFR2,0%
same,%Inh,FGFR3,0%
same,%Inh,FGFR4,0%
same,%Inh,FGR,0%
same,%Inh,FLT1,10%
CC(C)(CN)c1nc(-c2ccc(Cl)c(O)c2)c(-c2ccncc2)[nH]1.O=C(O)C(F)(F)F [SB-477794],%Inh,EPHB6; 1 µM,2% and 28%
same,%Inh,ERBB2; 1 µM,83% and 80%
same,%Inh,ERBB3; 1 µM,42% and 45%
same,%Inh,ERBB4; 1 µM,26% and 35%
same,%Inh,ERK1; 1 µM,0% and 11%
same,%Inh,ERK2,0%
same,%Inh,ERK3; 1 µM,20% and 0%
same,%Inh,ERK4; 1 µM,13% and 20%
same,%Inh,ERK5; 1 µM,32% and 56%
same,%Inh,ERK8,0%
same,%Inh,ERN1; 1 µM,1% and 22%
same,%Inh,FAK,0%
same,%Inh,FER; 1 µM,12% and 31%
same,%Inh,FES; 1 µM,0% and 22%
same,%Inh,FGFR1; 1 µM,24% and 54%
same,%Inh,FGFR2,0%
same,%Inh,FGFR3; 1 µM,8% and 33%
same,%Inh,FGFR4; 1 µM,18% and 0%
same,%Inh,FGR; 1 µM,95.3% and 94.8%
same,%Inh,FLT1; 1 µM,82% and 80%
CC(C)Oc1ccc2c(-c3ccnc(Nc4ccc(N5CCN(C)CC5)cc4)n3)cnn2n1 [GW696155],%Inh,EPHB6,70%
same,%Inh,ERBB2,53%
same,%Inh,ERBB3,14%
same,%Inh,ERBB4,39%
same,%Inh,ERK1,0%
same,%Inh,ERK2,0%
same,%Inh,ERK3,92.1%
same,%Inh,ERK4,47%
same,%Inh,ERK5,45%
same,%Inh,ERK8,98%
same,%Inh,ERN1,62%
same,%Inh,FAK,0%
same,%Inh,FER,22%
same,%Inh,FES,15%
same,%Inh,FGFR1,15%
same,%Inh,FGFR2,1%
same,%Inh,FGFR3,12%
same,%Inh,FGFR4,0%
same,%Inh,FGR,57%
same,%Inh,FLT1,59%
Cc1cccc(-c2nc(Nc3ccc4ncsc4c3)c3ccccc3n2)n1 [GW867588],%Inh,EPHB6,0%
same,%Inh,ERBB2,6%
same,%Inh,ERBB3,21%
same,%Inh,ERBB4,25%
same,%Inh,ERK1,0%
same,%Inh,ERK2,2%
same,%Inh,ERK3,0%
same,%Inh,ERK4,0%
same,%Inh,ERK5,0%
same,%Inh,ERK8,0%
same,%Inh,ERN1,38%
same,%Inh,FAK,3%
same,%Inh,FER,0%
same,%Inh,FES,13%
same,%Inh,FGFR1,0%
same,%Inh,FGFR2,0%
same,%Inh,FGFR3,0%
same,%Inh,FGFR4,0%
same,%Inh,FGR,17%
same,%Inh,FLT1,0%
Cc1nnc(-c2ccc(C)c(-c3ccc(C(=O)Nc4ccc(NS(C)(=O)=O)cc4)cc3)c2)o1 [GW702865],%Inh,EPHB6,10%
same,%Inh,ERBB2,33%
same,%Inh,ERBB3,20%
same,%Inh,ERBB4,8%
same,%Inh,ERK1,10%
same,%Inh,ERK2,0%
same,%Inh,ERK3,0%
same,%Inh,ERK4,0%
same,%Inh,ERK5,0%
same,%Inh,ERK8,0%
same,%Inh,ERN1,0%
same,%Inh,FAK,0%
same,%Inh,FER,4%
same,%Inh,FES,0%
same,%Inh,FGFR1,0%
same,%Inh,FGFR2,0%
same,%Inh,FGFR3,11%
same,%Inh,FGFR4,0%
same,%Inh,FGR,24%
same,%Inh,FLT1,25%
O=C(NCCCN1CCOCC1)c1cccc(Nc2nccc(Nc3ccc(Oc4ccccc4)cc3)n2)c1 [GW663929],%Inh,EPHB6,55%
same,%Inh,ERBB2,38%
same,%Inh,ERBB3,99.3%
same,%Inh,ERBB4,79%
same,%Inh,ERK1,0%
same,%Inh,ERK2,0%
same,%Inh,ERK3,0%
same,%Inh,ERK4,34%
same,%Inh,ERK5,27%
same,%Inh,ERK8,0%
same,%Inh,ERN1,21%
same,%Inh,FAK,0%
same,%Inh,FER,19%
same,%Inh,FES,16%
same,%Inh,FGFR1,0%
same,%Inh,FGFR2,0%
same,%Inh,FGFR3,30%
same,%Inh,FGFR4,54%
same,%Inh,FGR,93.4%
same,%Inh,FLT1,30%
